From PubChem BioAssay (NCI)
The panel holds about 83,000 compounds, 20% with a hit somewhere; the sample as a whole holds those more often.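 Cell lines were cultured in 96-well plates, exposed to a single compound concentration, and assessed for percent growth 48 hours later.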 A number with no mark means an inactive call. Active and inactive are the calls of the source. Rule for the calls: active = growth percent below 10; inactive = the rest.

What follows are compounds tested on HL-60(TB) leukemia (assay: NCI-60 one-dose screen, 48 h (100 = growth as untreated, 0 = no growth, -100 = all killed)). Conditions: 10 µM unless noted.
In the case of `COc1ccc(C2CC(=O)c3c(O)c(OC)c(OC)c(OC)c3O2)c(O)c1` (centres undefined), the growth is reported as 2.26% (active). Compound `FC(F)(F)c1cc(N2CCCCC2)nc(NCCCNc2ccnc3cc(Cl)ccc23)n1` has a growth of 42.1%. In the case of `O=C(Nc1ccc(Nc2ccncc2)cc1)c1ccc([N+](=O)[O-])cc1`, the growth is reported as -75.2% (active). Work on `O=C1CC(c2ccc(O)c(O)c2)Oc2cc(O)c([C@@H]3O[C@H](CO)[C@@H](O)[C@H](O)[C@H]3O)c(O)c21` (some centres undefined) yielded a growth of 99.6%. With `COc1ccc(-c2ccc3cc(C(=O)Nc4ccc(O)c(C(=O)/C=C/c5cc(OC)c(OC)c(OC)c5)c4)ccc3c2)cc1` the growth was 95.5%. Work on `COc1cc2nc3cc([N+](=O)[O-])ccc3c(Cl)c2cc1OC` yielded a growth of 109%. Work on `COc1ccc(-c2cc(C#N)c(NNC(C)=O)[nH]2)cc1` yielded a growth of 11.4%. `c1nc(N2CCOCC2)c2[nH]ccc2n1` showed a growth of 90.2%. For `Cc1ccc(CNc2ccc3nc(CCC(C)C)[nH]c3c2)cc1`, the growth was 93.7%. For `COc1ncc(-c2ccc3nc(N)n(-c4ccccc4C(F)(F)F)c(=O)c3c2)cc1S(=O)(=O)Nc1ccc(F)cc1F`, the growth was 19.9%. With `N#CSCC1CC(O)(c2ccccc2)C(c2ccccc2)C(c2ccc(Cl)cc2)O1` (centres undefined) the growth was -1.83% (active). In the case of `O=C(Nc1ccc(Cl)cc1)c1cc(-c2ccc(Cl)cc2)c2sc(=O)[nH]c2n1`, the growth is reported as -53.7% (active). With `COc1ccc(/C=C2\SC(=O)N(Cc3cc(=O)oc4ccc(OC)cc34)C2=O)cc1` the growth was 90.9%. `CCOc1ccccc1NC(=O)CCC(=O)OC` gave a growth of 78.7%. `CC(O)COc1ccc(-c2ccccc2)cc1` (centres undefined) was tested, and the growth was 102%. With `N#C/C(=C/C=C/c1ccccc1)S(=O)c1ccccc1` (centres undefined) the growth was -16.5% (active). For `Cc1ccc(-[n+]2c3cc(N)c(C)cc3nc3cc(C)c(Nc4ccccc4)cc32)cc1`, the growth was -20.6% (active). For `Cc1cc2nc3c4cccc(O)c4n(CCN(C)C)c3nc2cc1C`, the growth was 29.2%. In the case of `COc1ccc(-c2nc(SCC(C)C)nc(Nc3ccccc3)c2C#N)cc1`, the growth is reported as 88.6%. In the case of `C/C(=C\c1ccc2ccccc2c1)[N+](=O)[O-]`, the growth is reported as -25.7% (active). `O=C1/C(=C(/c2ccccc2)N2CCOCC2)Cc2ccccc21` gave a growth of 27.5%. With `COc1ccccc1CNCCCN1C(=O)c2ccc3c4c(ccc(c24)C1=O)C(=O)N(CCCOCCCCOCCCN)C3=O` the growth was -50.2% (active). With `Cc1cc(N/C=c2\sc3ncnn3c2=O)no1` the growth was 111%. For `C/C(=C\CCc1ccsc1)CC/C=C(\C)CCCN1CCC(CO)CC1`, the growth was -49.9% (active). In the case of `COc1ccc(C/C(C)=C(\c2ccc(Cl)cc2)c2ccc(OCCN3CCCC3)cc2)cc1`, the growth is reported as 76.9%. With `COC(=O)C(Br)(C(=O)OC)C(Br)C(Br)C(Br)c1ccccc1` (centres undefined) the growth was 7.57% (active). For `O=C1C[C@H](N2C(=O)c3ccccc3S2(=O)=O)C2CO[C@@H]1O2`, the growth was 106%. `CN(C)CCOc1ccc(/C(=C(/CCCl)c2ccccc2)c2ccccc2)cc1` was tested, and the growth was -33% (active). For `c1ccc(CCSc2ncnc3nc[nH]c23)cc1`, the growth was 74.7%.
